Screen size: about 310,000 compounds; about 2,200 (0.71%) showed an effect of 50% or more. Effects have a minus sign here. What follows is part of a selection rich in strong results, with near analogues and random picks from the rest.
target: human ether-à-go-go-related gene (hERG) potassium channel (human, UniProt Q12809); assay: primary screen, population patch clamp on CHO cells stably expressing hERG; higher = less effect of the substance
Method: Briefly, Chinese hamster ovary (CHO) cells stably expressing the hERG channel were dislodged from tissue culture flasks and dispensed into PPC plates. […] During the recording, background leak currents were estimated by a 100 ms step to -80 mV from an initial holding potential of -70 mV and subtracted from the subsequent current measurement. The campaign was conducted in two phases using slight differences in recording protocol. In the first phase, the initial voltage pulse used a 100 ms step to -30 mV from a holding potential of -70 mV, a 2 s conditioning step to +25 mV, and a 2 s test step to -30 mV. During the second phase of the screen, the potential during the conditioning step was raised to +45 mV. In both phases of the campaign, a secondary voltage pulse was applied using the same parameters as the second phase initial pulse. The initial and secondary pulses were applied in the absence of compound, and upon application of 1 μM and 10 μM test concentrations. Small molecule effects on hERG current density were quantified by […].

human ether-à-go-go-related gene (hERG) potassium channel, sequence (Q12809 whole entry, looked up): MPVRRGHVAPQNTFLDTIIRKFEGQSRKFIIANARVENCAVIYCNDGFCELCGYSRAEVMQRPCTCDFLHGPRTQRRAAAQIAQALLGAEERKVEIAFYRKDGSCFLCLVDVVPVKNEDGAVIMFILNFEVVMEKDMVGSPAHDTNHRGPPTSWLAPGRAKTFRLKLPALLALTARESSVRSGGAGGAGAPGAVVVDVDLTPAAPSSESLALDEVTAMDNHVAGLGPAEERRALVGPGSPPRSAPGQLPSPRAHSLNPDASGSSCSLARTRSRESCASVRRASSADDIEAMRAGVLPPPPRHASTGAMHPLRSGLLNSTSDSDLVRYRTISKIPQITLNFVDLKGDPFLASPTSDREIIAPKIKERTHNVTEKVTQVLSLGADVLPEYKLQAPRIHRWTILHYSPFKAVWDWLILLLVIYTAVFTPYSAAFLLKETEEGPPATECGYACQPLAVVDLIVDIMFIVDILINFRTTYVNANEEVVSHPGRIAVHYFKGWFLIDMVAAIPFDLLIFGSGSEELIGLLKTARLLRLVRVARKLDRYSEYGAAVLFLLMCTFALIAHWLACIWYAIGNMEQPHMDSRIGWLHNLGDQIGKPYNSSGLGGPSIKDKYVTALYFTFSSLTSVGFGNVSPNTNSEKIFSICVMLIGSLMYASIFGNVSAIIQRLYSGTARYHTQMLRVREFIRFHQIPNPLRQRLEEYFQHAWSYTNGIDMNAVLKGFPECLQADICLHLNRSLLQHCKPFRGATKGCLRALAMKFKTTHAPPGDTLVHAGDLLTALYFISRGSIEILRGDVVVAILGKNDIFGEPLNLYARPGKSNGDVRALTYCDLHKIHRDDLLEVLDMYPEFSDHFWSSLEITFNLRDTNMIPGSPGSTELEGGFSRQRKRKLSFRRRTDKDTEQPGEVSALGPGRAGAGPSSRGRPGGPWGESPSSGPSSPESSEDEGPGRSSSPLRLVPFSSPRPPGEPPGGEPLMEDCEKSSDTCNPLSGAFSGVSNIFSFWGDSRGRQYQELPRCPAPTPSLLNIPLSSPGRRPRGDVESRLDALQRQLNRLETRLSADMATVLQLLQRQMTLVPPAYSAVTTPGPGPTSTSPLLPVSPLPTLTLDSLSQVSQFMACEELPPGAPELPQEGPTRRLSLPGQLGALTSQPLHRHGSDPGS

| SMILES | hERG current change (%, negative = inhibition) at 1uM [%] |
| --- | --- |
| Cc1ccc(N2C(=O)CC(N3CCN(c4ccccn4)CC3)C2=O)cc1 (stereo not drawn) | -8.68 |
| CCn1c(=O)c(C(=O)CN(C)Cc2cccc(OC)c2OC)c(N)n(Cc2ccccc2)c1=O | -18.3 |
| Cc1ccc(NC(=O)/C=C/c2ccc([N+](=O)[O-])s2)c(C)c1 | 10.5 |
| O=C(NCc1ccncc1)c1cc(S(=O)(=O)N2CCOCC2)c(Cl)cc1Cl | 12.6 |
| Cc1ccc2c(c1)N(C(=O)CCC(=O)NCCCN1CCOCC1)CC(C)O2 (stereo not drawn) | -1.87 |
| CCOc1ccc2[nH]c3nc(SCC(=O)OC(C)C)nnc3c2c1 | 14.6 |
| OCCC1CN(CCCc2ccccc2)CCN1Cc1ccc(F)cc1 (stereo not drawn) | -12.1 |
| Cc1cccc(NC(=O)c2cc3c(=O)n4ccccc4nc3s2)c1 | 11.5 |
| COc1c(C)cc(C(=O)C2CCCN(Cc3cccc4nccnc34)C2)cc1C (stereo not drawn) | -21.2 |
| O=[N+]([O-])c1ccc(NC2CCN(Cc3ccccc3)CC2)c([N+](=O)[O-])c1 | -60 |
| CN1CCN(CCCC(=O)c2ccc(F)cc2)CC1.Cl | -1.2 |
| COc1cc(OC)c(NC(=O)c2cncn2-c2ccc(F)cc2)cc1Cl | 5.23 |
| O=C1NC(=O)C(CCc2ccncc2)(CCc2ccncc2)C(=O)N1C1CCCCC1 | -69.7 |
| Cc1ccc(OC(=O)c2ccc3nc(C)sc3c2)cc1 | 10 |
| CCOC(=O)C1CCN(C(C)C(=O)c2c[nH]c3ccccc23)CC1 (stereo not drawn) | -1.89 |
| CN(CCCNC(=O)C1CCC(=O)N1Cc1ccccc1Cl)c1ccccc1 (stereo not drawn) | 19.2 |
| Cc1ccc(-n2nc(C(=O)N3CCOCC3)cc2-c2ccc(Cl)cc2)cc1 | -87.4 |
| CCCCN(CC)CCNC(=O)c1cn(-c2ccc(Cl)cc2)c(=O)c2ccccc12 | -81.6 |
| Cc1noc(N)c1C(=O)Nc1ccc(C(C)(C)C)cc1 | -5.42 |
| Cn1cc(CN2CCC(n3nccc3NC(=O)c3ccccc3Cl)CC2)c2ccccc21 | -47.6 |
| CCN(CC)CCN(C(=O)c1ccc([N+](=O)[O-])cc1)c1nc2c(OC)cccc2s1.Cl | -53.4 |

| SMILES | hERG current change (%, negative = inhibition) at 1uM [%] |
| --- | --- |
| Cc1cc(-c2nn(-c3ccccc3F)cc2CN2CCN(c3ccccn3)CC2)c(C)s1 | 10.2 |
| COc1cc(OC)cc(C(=O)N2CCN(Cc3ccccc3[N+](=O)[O-])CC2)c1.O=C(O)C(=O)O | -7.12 |
| O=C(CC(C(=O)O)c1c[nH]c2ccccc12)c1ccccc1 (stereo not drawn) | 9.56 |
| O=C(c1cc(-c2ccc(Cl)cc2)n[nH]1)N1CCN(C(=O)c2ccco2)CC1 | -69.3 |
| O=C(CC1OC(=O)c2ccccc21)Nc1cccc(S(=O)(=O)N2CCCCCC2)c1 (stereo not drawn) | 0.598 |
| COc1cc(SC#N)ccc1N=Cc1c(C)[nH]n(-c2cccc3ccccc23)c1=O | 13.4 |
| Cc1ccc(-n2nc3c(c2NC(=O)C2CC2)CS(=O)(=O)C3)cc1 | -0.97 |
| CC1(C)NC(=O)N(CC(=O)N2CCN(c3ccc([N+](=O)[O-])cc3)CC2)C1=O | -29.1 |
| CCCN1CCC(=O)N([C@H](CSc2ccccc2)Cc2ccccc2)CC1 | -48.9 |
| CN(CC#CCC(c1ccccc1)c1ccccc1)C(C)(C)C.Cl | -56.4 |
| NC(=O)CN1C(=O)NC2(CCCc3sccc32)C1=O (stereo not drawn) | 17 |
| Cc1ccc(-c2cc(C(=O)N3CCN(C(=O)c4ccco4)CC3)[nH]n2)cc1C | 14.4 |
| CCOc1ccc2nc(N3CCC(C(=O)N4CCN(C(=O)c5ccco5)CC4)CC3)sc2c1 | -89.3 |
| O=C(Nc1c(C(=O)N2CCN(c3ccccn3)CC2)oc2ccccc12)c1ccc([N+](=O)[O-])cc1 | -4.07 |
| O=C(NCc1cccnc1)c1ccc(CS(=O)(=O)Cc2ccc(Cl)cc2)o1 | 3.03 |
| Nc1nc(SCCC(F)=C(F)F)n[nH]1 | 4.82 |
| OCC1(CCOc2ccccc2)CCN(Cc2ccc(OC(F)F)cc2)CC1 | -87.1 |
| Cl.Fc1cccc(Nc2c3c(nc4ccccc24)CCC3)c1 | -9.35 |
| Cc1nnsc1C(=O)N1CCCC(N2CCN(c3ccc(F)cc3)CC2)C1 (stereo not drawn) | 12.3 |
| COc1cccc(CN(C)CC(=O)NCc2ccccc2Cl)c1 | 14.6 |
| COc1ccccc1CNC(=O)C1CCCN(S(=O)(=O)c2cccc3cccnc23)C1 (stereo not drawn) | 0.692 |

| SMILES | hERG current change (%, negative = inhibition) at 1uM [%] |
| --- | --- |
| CCOC(=O)C1CCCN(Cc2nc(N)nc(Nc3ccc(C)cc3)n2)C1 (stereo not drawn) | -47.6 |
| O=S1(=O)CCC(NCC2CCCO2)C1 (stereo not drawn) | 12.9 |
| COc1cccc(Nc2nc(Nc3ccc(Cl)c(C(=O)O)c3)nc(C)c2[N+](=O)[O-])c1 | 9.52 |
| CCN(CC)CCCNC(=O)c1c(O)c2ccccc2n(Cc2ccccc2)c1=O.Cl | -12.3 |
| O=C(NCc1ccc(F)cc1)C1CCN(C(=O)NCc2ccccc2)CC1 | 19.1 |
| COc1ccc(OCCOC(=O)c2[nH]c(C)c(C(C)=O)c2C)cc1 | 8.51 |
| Cc1nnc(NC(=O)CSc2ccc(-c3ccc(Cl)cc3)nn2)s1 | 12.4 |
| Cl.c1ccc(C(OCCN2CCNCC2)c2ccccc2)cc1 | 4.05 |
| Cc1ccccc1NCc1ccc(O)c2ncccc12 | 8.46 |
| Cc1ccc2nc(N(CCCN(C)C)C(=O)c3ccco3)sc2c1.Cl | -9.63 |
| Brc1cc2c(cc1Br)OCCOCCOCCO2 | 5.78 |
| CCOC(=O)c1cnc2ccccc2c1NCc1ccco1 | -14.7 |
| Cc1ccc(/C=C2\SC(=S)N(CCCC(=O)Nc3ccccn3)C2=O)cc1 | 3.9 |
| CC(C)=CCN1CCN(Cc2cccn2-c2nccs2)CC1CCO (stereo not drawn) | -1.62 |
| O=C(CN(C1CCCCC1)S(=O)(=O)c1ccc(Cl)cc1)NCc1cccnc1 | -60.6 |
| COCCN(CCOC)S(=O)(=O)c1ccc(C(=O)NC2CCN(Cc3ccccc3)CC2)cc1.Cl | -1.24 |
| Cc1cc(C(C)(C)C)ccc1OCCOCCN1CCCC1 | -0.816 |
| CCn1c(SCC(=O)Nc2cccc(C)n2)nnc1-c1ccco1 | 0.773 |
| O=C1C2CCCN2C(=O)N1CCCN1CCN(c2ccc([N+](=O)[O-])cc2)CC1 (stereo not drawn) | -63.3 |
| Cc1ccc(C)c(NC(=O)CCN2C(=O)c3ccccc3C2=O)c1 | 15.3 |
| CCOC(=O)c1sc2nc(C)nc(NCc3ccc(Cl)cc3)c2c1C | -89.6 |

| SMILES | hERG current change (%, negative = inhibition) at 1uM [%] |
| --- | --- |
| CCC(=O)Nc1cccc(C(=O)Nc2nccs2)c1 | 8.98 |
| CCCCCN(C(=O)CCC(=O)OCc1ccccc1C)c1c(N)n(CCCC)c(=O)[nH]c1=O | 7.65 |
| COc1ccc(CN2CCNC(=O)C2CC(=O)N(C)CCC2CCOCC2)cc1OC (stereo not drawn) | 13.7 |
| Cc1ccc(N2CC(C(=O)Nc3ccc(S(=O)(=O)N4CCOCC4)cc3)CC2=O)cc1Cl (stereo not drawn) | 7.84 |
| CCNC(=O)N(CCOC)CC1CCCN(C2Cc3ccccc3C2)C1 (stereo not drawn) | 11.7 |
| COc1ccc(CC2(CO)CCN(Cc3cnn(-c4ccccc4)c3)CC2)cc1 | -57.2 |
| CCOC(=O)C1(Cc2cccc(F)c2)CCN(CC2CC2)CC1 | -2.54 |
| CCc1cc2c(=O)n(Cc3ccco3)c(SCC(=O)N(C)C3CCS(=O)(=O)C3)nc2s1 (stereo not drawn) | -85.4 |
| COCCCn1c(SCC(=O)Nc2ccc3c(c2)OCCO3)nnc1-c1ccoc1C | 1.88 |
| COc1ccc(CCn2c(=N)c(C(=O)NCC3CCCO3)cc3c(=O)n4ccccc4nc32)cc1OC (stereo not drawn) | -79.9 |
| CCOc1cc(S(=O)(=O)NC2CC(C)(C)NC(C)(C)C2)ccc1Cl | 11.2 |
| O=C(CSc1nc(-c2ccc(F)cc2)cs1)N1CCN(C(=O)c2ccco2)CC1 | -43.2 |
| NC(=O)COC(=O)c1ccc2c(c1)C(=O)N(Cc1ccco1)C2=O | 9.91 |
| Cl.c1ccc2c(c1)nc1n2CCN1CCN1CCCC1 | 18.3 |
| Cn1c(SCC(=O)N/N=C/C=C\c2ccco2)nc2ccccc21 | -13.7 |
| COc1ccc(CCN(Cc2cc3ccc(C)cc3[nH]c2=O)C(C)=O)cc1OC | -26.6 |
| COc1ccc(NC(=O)CSc2nc3ccccc3c(=O)n2CCCN2CCOCC2)c(OC)c1 | 1.25 |
| O=[N+]([O-])c1ccc(OCC(O)CNCCNc2nccc(C(F)(F)F)n2)cc1 (stereo not drawn) | -77.9 |

From paper PMC4336329 (PLoS ONE, 2015)
